Results filed as inconclusive are left out. Entries that show only a call come without a potency. Calls of active or inactive are those of the source. Calls follow the shape of the dose curve; as a rule, active = well fitted cell-killing curve with a large enough effect; inconclusive = small, poorly fitted or top-dose-only effect; inactive = flat fitted curve, though single readings scatter.
test: Cellular viability qHTS for adrenocortical cancer (ACC) cell line NCI-H295R (AID 1963990); conditions: CellTiter-Glo ATP luminescence, 48 h; series mostly up to 46.1 µM; also: nearly all actives have a fitted effect of over 60% in size
Summary of the method: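 Viability of NCI-H295R after 48 h of treatment (final up to 46 uM) measured through cellular ATP luminescence.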
Potency is read from the fitted curve at half-maximal effect.

SMILES | Potency
CCCCCCCCCCCCSCCOCCO | inactive
Cc1ncc(CSSCc2cnc(C)c(O)c2CO)c(CO)c1O | inactive
CN(C)/N=N/c1nc[nH]c1C(N)=O | inactive
O=C(O)Cc1ccc(OCCNC[C@H](O)c2ccccc2)cc1 | inactive
CC(=O)OCC(=O)[C@@]1(O)CC[C@H]2[C@@H]3CCC4=CC(=O)C=C[C@]4(C)[C@H]3[C@@H](O)C[C@@]21C | inactive
O=C1NC(=O)/C(=C\c2ccc(-c3ccc(F)cc3)o2)S1 | inactive
COc1ccc(S(=O)(=O)N2CCc3cccc(-c4ccncc4)c32)cc1 | 158 nM (active)
COc1ccc(C(=O)N2CCN(c3ccc4c(c3)CCC(=O)N4)CC2)cc1OC | inactive
O=C(NNc1ccccc1)c1ccncc1 | inactive
O=[N+]([O-])c1cccc(S(=O)(=O)NCCNS(=O)(=O)c2cccc([N+](=O)[O-])c2)c1 | inactive
CC[C@H](CC[C@@H](C)[C@H]1CC[C@H]2[C@@H]3CC=C4C[C@@H](O)CC[C@]4(C)[C@H]3CC[C@]12C)C(C)C | inactive
C[C@]12CCC(=O)C=C1CC[C@@H]1[C@@H]2CC[C@@]2(C)[C@H]1CC[C@]2(O)C(=O)CO | inactive
C1CCN2C[C@@H]3C[C@@H](CN4CCCC[C@@H]34)[C@H]2C1 | inactive
O=C(O)CCn1c2c(c3ccccc31)C[C@H](NS(=O)(=O)c1ccc(F)cc1)CC2 | inactive
Cc1cc2c(OCC(CNC(C)(C)C)OC(=O)c3ccccc3)cccc2[nH]1 (stereo unspecified) | inactive
COc1cc2c(cc1OCCCN1CCCC1)N=C(N)C21CCC1 | inactive

Reference: PubChem BioAssay (NCATS)
